Reference: PubChem BioAssay AID1159580 (chemical genetic matrix, 2015)
Where “and” joins values, the source holds several entries; their conditions need not be identical. Equal entries are not always repeated. In all, about 5,500 compounds went through this assay and about 2,000 (36%) were called active. Not shown: some 18% with an inconclusive outcome. No stated cut-off is given here; in the data, active means normalized growth mostly below about 0.91 (no sharp cut-off); inconclusive means no clear call, values can overlap the other calls; inactive means mostly above about 0.92. Some of the results follow.

Assay: chemical genetic growth profiling, strain panel (AID 1159580);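 further: tested at 20 µM; growth read once vehicle control cultures reached saturation at 30 °C; 1 = growth at the plate median or of vehicle wells; lower values mean less growth of the strain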
Conditions: growth OD

Measured: normalized growth

NCCSSCCN
inactive: S. cerevisiae deletion strains, locus YKL009W, strain mrt4, hits give low values 1.03 | S. cerevisiae deletion strains, locus YKL068W, hits give low values 1.01 | S. cerevisiae deletion strains, locus YKL085W, strain MDH1 (second series), hits give low values 1.01 | S. cerevisiae deletion strains, locus YKL085W, strain MDH1, hits give low values 1.01 | S. cerevisiae deletion strains, locus YKL160W, strain elf1, hits give low values 0.995 | S. cerevisiae deletion strains, locus YKL190W, strain CNB1, hits give low values 1.01 | S. cerevisiae deletion strains, locus YKR001C, strain vps1, hits give low values 1.02 | S. cerevisiae deletion strains, locus YKR026C, strain gcn3, hits give low values 0.993 | S. cerevisiae deletion strains, locus YKR091W, strain srl3, hits give low values 0.993 | S. cerevisiae deletion strains, locus YLL001W, strain dnm1, hits give low values 0.978 | S. cerevisiae deletion strains, locus YLL026W, hits give low values 0.989 | S. cerevisiae deletion strains, locus YLL041C, strain sdh2, hits give low values 0.997 | S. cerevisiae deletion strains, locus YLR027C, strain aat2, hits give low values 0.99 | S. cerevisiae deletion strains, locus YLR039C, strain RIC1, hits give low values 1.02 | S. cerevisiae deletion strains, locus YLR058C, strain SHM2, hits give low values 1.01 | S. cerevisiae deletion strains, locus YLR102C, strain apc9, hits give low values 0.994 | S. cerevisiae deletion strains, locus YLR113W, strain HOG1, hits give low values 1.05 | S. cerevisiae deletion strains, locus YLR221C, strain rsa3, hits give low values 0.998 | S. cerevisiae deletion strains, locus YLR258W, strain gsy2, hits give low values 0.996 | S. cerevisiae deletion strains, locus YLR262C, strain YPT6 (second series), hits give low values 0.994 | S. cerevisiae deletion strains, locus YLR262C, strain YPT6, hits give low values 1.02 | S. cerevisiae deletion strains, locus YLR268W, strain sec22, hits give low values 1.05 | S. cerevisiae deletion strains, locus YLR320W, strain mms22, hits give low values 1 | S. cerevisiae deletion strains, locus YLR330W, strain CHS5, hits give low values 1.01 | S. cerevisiae deletion strains, locus YLR342W, strain FKS1 (second series), hits give low values 1 | S. cerevisiae deletion strains, locus YLR342W, strain FKS1, hits give low values 0.983 | S. cerevisiae deletion strains, locus YLR357W, strain rsc2, hits give low values 0.979 | S. cerevisiae deletion strains, locus YLR370C, strain arc18, hits give low values 0.993 | S. cerevisiae deletion strains, locus YLR371W, strain rom2, hits give low values 1.01 | S. cerevisiae deletion strains, locus YLR384C, strain iki3, hits give low values 0.987 | S. cerevisiae deletion strains, locus YLR418C, strain cdc73, hits give low values 0.999 | S. cerevisiae deletion strains, locus YML016C, strain PPZ1, hits give low values 1 | S. cerevisiae deletion strains, locus YML032C, strain rad52, hits give low values 1.03 | S. cerevisiae deletion strains, locus YML120C, strain ndi1, hits give low values 0.995 | S. cerevisiae deletion strains, locus YML124C, strain tub3, hits give low values 1 | S. cerevisiae deletion strains, locus YMR058W, strain fet3, hits give low values 1 | S. cerevisiae deletion strains, locus YMR078C, strain ctf18, hits give low values 1.01 | S. cerevisiae deletion strains, locus YMR125W, strain sto1, hits give low values 1 | S. cerevisiae deletion strains, locus YMR129W, hits give low values 1 | S. cerevisiae deletion strains, locus YMR205C, strain PFK2, hits give low values 0.992 | S. cerevisiae deletion strains, locus YMR223W, strain ubp8, hits give low values 0.981 | S. cerevisiae deletion strains, locus YMR231W, strain pep5, hits give low values 1 | S. cerevisiae deletion strains, locus YMR263W, strain SAP30, hits give low values 1.03 and 1 | S. cerevisiae deletion strains, locus YMR307W, strain GAS1, hits give low values 0.996 | S. cerevisiae deletion strains, locus YNL067W, strain RPL9B, hits give low values 1.03 | S. cerevisiae deletion strains, locus YNL071W, strain lat1, hits give low values 1 | S. cerevisiae deletion strains, locus YNL128W, strain TEP1, hits give low values 1.02 and 1 | S. cerevisiae deletion strains, locus YNL153C, strain GIM3, hits give low values 1.03 | S. cerevisiae deletion strains, locus YNL175C, strain NOP13, hits give low values 1 | S. cerevisiae deletion strains, locus YNL183C, strain NPR1, hits give low values 1 | S. cerevisiae deletion strains, locus YNL197C, strain WHI3, hits give low values 1.02 | S. cerevisiae deletion strains, locus YNL209W, strain ssb2, hits give low values 1 | S. cerevisiae deletion strains, locus YNL224C, strain SQS1, hits give low values 1 | S. cerevisiae deletion strains, locus YNL233W, strain BNI4, hits give low values 1.02 | S. cerevisiae deletion strains, locus YNL248C, strain rpa49, hits give low values 0.998 | S. cerevisiae deletion strains, locus YNL250W, strain rad50, hits give low values 0.999 | S. cerevisiae deletion strains, locus YNL271C, strain bni1, hits give low values 1.01 | S. cerevisiae deletion strains, locus YNL298W, strain CLA4, hits give low values 1 | S. cerevisiae deletion strains, locus YNL307C, strain MCK1, hits give low values 1.01 | S. cerevisiae deletion strains, locus YNL322C, strain KRE1 (second series), hits give low values 0.998 | S. cerevisiae deletion strains, locus YNL322C, strain KRE1, hits give low values 1.01 and 0.988 | S. cerevisiae deletion strains, locus YNR049C, strain mso1, hits give low values 1 | S. cerevisiae deletion strains, locus YNR052C, strain pop2, hits give low values 1 | S. cerevisiae deletion strains, locus YOL006C, strain TOP1, hits give low values 1.08 | S. cerevisiae deletion strains, locus YOL012C, strain htz1 0.933 | S. cerevisiae deletion strains, locus YOL147C, strain pex11, hits give low values 1 | S. cerevisiae deletion strains, locus YOR001W, strain rrp6, hits give low values 0.989 | S. cerevisiae deletion strains, locus YOR061W, strain CKA2, hits give low values 1.01 | S. cerevisiae deletion strains, locus YOR069W, strain VPS5, hits give low values 1.01 | S. cerevisiae deletion strains, locus YOR070C, strain gyp1, hits give low values 0.999 | S. cerevisiae deletion strains, locus YOR080W, strain dia2, hits give low values 1 | S. cerevisiae deletion strains, locus YOR083W, strain WHI5 (second series), hits give low values 1.01 | S. cerevisiae deletion strains, locus YOR083W, strain WHI5, hits give low values 0.99 | S. cerevisiae deletion strains, locus YOR106W, strain vam3, hits give low values 0.985 | S. cerevisiae deletion strains, locus YOR136W, strain idh2, hits give low values 0.991 | S. cerevisiae deletion strains, locus YOR144C, strain elg1, hits give low values 1.01 | S. cerevisiae deletion strains, locus YOR184W, strain ser1, hits give low values 0.966 | S. cerevisiae deletion strains, locus YOR231W, strain MKK1, hits give low values 1.09 | S. cerevisiae deletion strains, locus YOR265W, strain rbl2, hits give low values 0.993 | S. cerevisiae deletion strains, locus YOR270C, strain vph1, hits give low values 1.02 | S. cerevisiae deletion strains, locus YOR290C, strain snf2, hits give low values 1.01 | S. cerevisiae deletion strains, locus YOR316C, strain cot1, hits give low values 1.01 | S. cerevisiae deletion strains, locus YPL051W, strain arl3, hits give low values 0.982 | S. cerevisiae deletion strains, locus YPL055C, strain LGE1, hits give low values 0.994 | S. cerevisiae deletion strains, locus YPL078C, strain atp4, hits give low values 0.998 | S. cerevisiae deletion strains, locus YPL106C, strain sse1, hits give low values 0.984 | S. cerevisiae deletion strains, locus YPL240C, strain hsp82, hits give low values 0.991 | S. cerevisiae deletion strains, locus YPL241C, strain CIN2, hits give low values 1.01 | S. cerevisiae deletion strains, locus YPL256C, strain CLN2, hits give low values 1.07 | S. cerevisiae deletion strains, locus YPR119W, strain clb2, hits give low values 1.01 | S. cerevisiae deletion strains, locus YPR141C, strain kar3, hits give low values 0.997 | S. cerevisiae deletion strains, locus YPR163C, strain tif3, hits give low values 1.01 | S. cerevisiae deletion strains, locus YPR167C, strain met16, hits give low values 1 | S. cerevisiae deletion strains, strain wtn01, hits give low values 1.03 | S. cerevisiae strains, strain wild type, hits give low values 1.01
